p53ts 39C tox – p53ts cell cytotoxicity, nonpermissive temperature; H1299-p53A138V viability at 39C, ATP luminescence, 24 h; Potency, µM (highest dose often 46.1 µM), for the others: at the top dose activity change, negative = cell killing, usual class: cytotoxic; 130,000 tested, 1.5% active; AID 902; also: potency is read from the fitted curve at half-maximal effect; % is scaled to controls: 0 for no effect and ±100 for the full control effect; nearly all actives have a fitted effect of over 55% in size
Imprint erasure – inducers of genomic imprint erasure in mouse ES cells; mouse ES Peg3-LacZ reporter, beta-gal luminescence, 40 h; Potency, µM (series often up to 60.7 µM), without a hit: at the highest dose activity change, positive = activation, actives largely listed as activators; 110,000 tested, 0.02% active; also: potency is read from the fitted curve at half-maximal effect
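Each well holds 300 Peg3LacZ-Neo (maternal) female ES cells incubated 40 h at 37C, 5% CO2. LacZ is measured by BetaGlo luminescence, with AC50 and maximum efficacy derived from dose-response curves.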
UbGFP stabilizer – inhibits proteasome, raising ubiquitin-GFP reporter fluorescence; Ubiquitin-GFP reporter cells, proteasome inhibition, GFP fluorescence; response scale: untreated = 0%, 10 µM MG-132 = 100%; Potency, µM (titrated, usually from 45.9 µM), inactives show at the highest dose activation (GFP accumulation), most hits filed as activators; 67,000 tested, under 10 active; active = well fitted activation curve with a large enough effect, not every such curve was filed as active; inconclusive = small, poorly fitted or top-dose-only effect, or another doubt; inactive = no such curve, though single readings can be large or run the other way; also: potency is read from the fitted curve at half-maximal effect
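U2OS cells stably expressing ubiquitin(G76V)-GFP, seeded overnight in 0.5% FBS medium, were exposed to compounds (qHTS, 46 uM to 2.9 nM) for 4 hr at 37 °C. GFP-positive cells were counted by laser cytometry (488 ex/515 em), normalized between basal and 10 uM MG-132.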
HBB splice mod – modulators of hemoglobin beta chain splicing. HBB splicing reporter cell assay, activation; EGFP reporter with mutant IVS2-654 intron; response scale: normalised to 500 nM splice-correcting PNA. Potency, µM (titrated, usually from 46.1 µM), for inactives: at the highest dose activation, most hits filed as activators. 65,000 tested, 0.06% active. AID 925; also: potency is read from the fitted curve at half-maximal effect; 0% is about no effect
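HeLa cells stably expressing EGFP interrupted by mutant beta-globin intron 2 (IVS2-654), 500/well in 2% FCS. Treated with compound for 2 days at 37C. Splicing correction scored as total well GFP intensity (488 nm excitation, 500-520 nm emission); 500 nM antisense PNA served as control.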
p53ts 32C tox – p53ts cell cytotoxicity, permissive temperature; H1299-p53A138V at 32C, ATP luminescence viability, 24 h; Potency, µM (series often up to 46.1 µM), for the others: at the top dose activity change, negative = cytotoxicity, actives largely listed as cytotoxic; 130,000 tested, 0.93% active; AID 924;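 also: potency is read from the fitted curve at half-maximal effect; 0% = DMSO and -100% = full killing by reference compound; nearly all actives have a fitted effect of over 55% in size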
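Viability by ATPlite luminescence after 24 h compound treatment (up to 46 uM) at the permissive 32C. Cells are H1299 carrying p53 A138V. Scale runs from DMSO basal to 100 uM tamoxifen as full kill; AC50 from Hill fits.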
GFP derepression – epigenetic modulators derepressing GFP locus in mouse cells; mouse C127i GFP locus derepression, cytometry, 30 h; Potency, µM (titrated, usually from 46.1 µM), without a hit: at the top dose GFP derepression (activation); 68,000 tested, 0.09% active; also: % of control where 0% means no effect
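Locus derepression in mouse mammary C127i cells whose integrated CMV-GFP reporter is normally silent; GFP expression after 30 h compound treatment was quantified by counting fluorescent cells.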
* marks the source's active call; other numbers are inactive results; ? = inconclusive; / = no result shown; [ ] = dose if it differs, or a comment. Rows were chosen to be rich in hits. Some 1.6% of all compounds tested hit in one or more screens of this group. Unless noted, calls follow the shape of the dose curve; as a rule, active = well fitted curve in the direction sought with a large enough effect; inconclusive = small, poorly fitted or top-dose-only effect, or another doubt; inactive = no such curve, though single readings can be large; an effect the other way counts as inactive or inconclusive.

SMILES	p53ts 39C tox	Imprint erasure	UbGFP stabilizer	HBB splice mod	p53ts 32C tox	GFP derepression
COc1ccccc1NC(=O)CSc1nnc(NC(=O)NC2CCCCC2)s1	7.9µM*	-6%[10.9 µM]	/	/	?	/
CC(C)(C)C(=O)Nc1ccc(-c2cn3ccsc3n2)cc1	0.79µM*	-52%	4%	0%[57.5 µM]	0.63µM*	-4%
CCN(c1ccccc1)S(=O)(=O)c1nnc(NC(=O)c2ccco2)s1	1.3µM*	-35%[10.9 µM]	/	/	?	/
COc1ccccc1N1C(=O)N(C(C)=O)C2C1Nc1ccccc1N2C (stereo unspecified)	?	-10%	-7%	70%	?	2%
CCN1CCN(Cc2ccccc2NC(=O)Nc2ccc(C)cc2)CC1	-9%	-11%	-1%	1%	-18%	0%
Nc1ccc2oc(-c3ccc4nc[nH]c4c3)nc2c1	14µM*	/	/	/	8.9µM*	/
Cc1ccc(C)c(OC(=O)CSc2nnc(CNC(=O)c3ccccc3)o2)c1	13%	-12%[10.9 µM]	/	/	-1%	/
CCOc1ccc(NC(=O)Nc2cccc(C)n2)cc1	?	4%[10.9 µM]	/	/	-22%	/
COc1ccc(-c2cn3c(n2)sc2cc(C(=O)NCc4ccccc4)ccc23)cc1	?	-9%[10.9 µM]	/	/	-7%	/
Cc1cc2oc(C(=O)N(Cc3ccccc3F)C3CCS(=O)(=O)C3)c(C)c2cc1Cl (stereo unspecified)	1%	-11%[10.9 µM]	/	/	12%	/
CCc1ccc(NC(=O)CC2C(=O)N(c3ccc(OC)cc3)C(=O)N2Cc2cccs2)cc1 (stereo unspecified)	-3%	19%[10.9 µM]	/	/	2%	/
COc1ccc(-n2ncc3c(NC(C)C)ncnc32)cc1	13µM*	/	/	/	13µM*	/
O=C(N=c1nc2ccccn2s1)c1ccccc1	?	-67%	-1%	0%	2µM*	0%
COc1cc(N=c2c([N+](=O)[O-])nn(-c3ccc4c(c3)OCCO4)n2O)cc(OC)c1	11µM*	/	/	/	/	/
COCCNC(=O)c1cnc2sc(N3CCC(C)CC3)nn2c1=O	5%	5%[10.9 µM]	/	/	-1%	/
CC(C)(C)C(=O)Nc1ccc(-c2nc3ccc(NC(=O)C(C)(C)C)cc3[nH]2)cc1	?	-13%[10.9 µM]	/	/	7.9µM*	/
CCOc1ccc(-c2cc(C(=O)N3CCN(c4ccc(C)cc4)C(C)C3)c3ccccc3n2)cc1 (stereo unspecified)	20µM*	-20%[10.9 µM]	/	/	16µM*	/
CCc1nn(CC(=O)Nc2ccc(C)c(F)c2)c(=O)c2cc3cc(C)ccc3n12	32µM*	14%[10.9 µM]	/	/	3%	/
CCCN1CCN(CCCNC(=O)c2cc3c(s2)-c2c(C)cccc2OC3)CC1	10µM*	-18%[10.9 µM]	/	/	?	/
Cc1cccc(-c2nc(SCCCOc3ccc(Cl)c(C)c3)n3[nH]c(=O)cc3n2)c1	6%	-4%[10.9 µM]	/	/	-5%	/
Cc1cc(C)c(NC(=O)C2CCN(S(=O)(=O)c3c(C)noc3/C=C/c3ccccc3F)CC2)c(C)c1	-8%	-9%[10.9 µM]	/	/	16%	/
O=C(Nc1ccc(N2CCCC2)cc1)c1cccc(F)c1	5µM*	-85%	-2%	4%	7.9µM*	4%
CCOC(=O)c1ccc(NC(=O)c2nc(S(=O)(=O)Cc3ccccc3)ncc2Cl)cc1	13µM*	-40%[10.9 µM]	/	/	-11%	/
CC(=O)Nc1ccc(NC(=O)CCc2c(C)nc3c(c(C)nn3-c3ccc(C)cc3)c2C)cc1	7.9µM*	11%[10.9 µM]	/	/	-7%	/
Cc1cccc(NC(=O)CSc2nnc3[nH]c(=O)cc(-c4ccccc4)n23)c1C	1.3µM*	-5%[10.9 µM]	/	/	2%	/
SMILES	p53ts 39C tox	Imprint erasure	UbGFP stabilizer	HBB splice mod	p53ts 32C tox	GFP derepression
Cc1ccc(Cl)cc1N1CCN(C(=O)CN2C(=O)COc3ccc(S(=O)(=O)N4CCCCCC4)cc32)CC1	-4%	-13%[10.9 µM]	/	/	11%	/
CCC(=O)Nc1ccc(NC(=O)c2cc3ccccc3o2)cc1	-6%	-29%	-9%	-3%	-9%	-2%
CCCC(=O)Nc1cccc(-c2nc3cc(C)c(C)cc3o2)c1	?	-45%	?	-2%[0.0738 µM]	16µM*	-2%
COc1ccc(CNC(=O)CSc2ncc3c(n2)-c2cc(Cl)ccc2N(C)S3(=O)=O)cc1	0%	14%[10.9 µM]	/	/	4%	/
Cc1cccc(NC(=O)c2ccc(-n3cnc4cccnc43)cc2)c1C	-18%	9%[10.9 µM]	/	/	-2%	/
CCOc1ccccc1NC(=O)CSc1nc2cc(OC)c(OC)cc2c2nc(CCn3c(C)nc4ccccc43)nn12	5µM*	-10%[10.9 µM]	/	/	?	/
Oc1ccccc1-c1cc(-c2ccc3c(c2)OCCO3)n[nH]1	?	-86%	1%	0%[57.5 µM]	13µM*	-3%
CN(C)C(=O)c1ccc(-c2nc(Nc3ccncc3)c3ccccc3n2)cc1	?	-7%	-3%	0%	?	0%[9.22 µM]
COc1ccc(-c2cc3c(=O)n(CC(=O)Nc4ccccc4C(F)(F)F)ccn3n2)cc1OC	-4%	21%[10.9 µM]	/	/	4%	/
Cc1ccc2oc(-c3ccc(NC(=O)CCC(=O)O)cc3)nc2c1	16µM*	-18%[10.9 µM]	/	/	?	/
COc1ccc(C2C(=O)c3ccccc3C2=O)cc1	13µM*	-10%	/	/	10µM*	/
CCSc1ncc(Cl)c(C(=O)Nc2c(C(=O)Nc3cccc(C)c3)oc3ccccc23)n1	-1%	-4%[10.9 µM]	/	/	-2%	/
CC(C)c1ccc(-c2noc(SCC(=O)N3CCN(c4ccccc4F)CC3)n2)cc1	6.3µM*	-13%[10.9 µM]	/	/	?	/
CCC(=O)Nc1ccc2oc(-c3cccc(C)c3)nc2c1	?	-91%	9%	-1%	13µM*	0%
CCCCN1C(=O)C(O)(CC(=O)c2ccc(C(C)(C)C)cc2)c2ccccc21 (stereo unspecified)	13µM*	-12%[10.9 µM]	/	/	?	/
CCc1ccc(OCC(=O)NCCN(C)C)c(Br)c1	-23%	-18%	11%	-1%	-21%	0%
Fc1cccc2sc(Nc3nnc(-c4ccccc4)o3)nc12	10µM*	-51%	-1%	-1%	16µM*	-2%
COc1ccc(OC)c(-c2cc(C(=O)N3CCN(c4ncccn4)CC3)c3ccccc3n2)c1	-13%	-18%	11%	2%	-20%	1%
c1c2c(cc3sc(N4CCOCC4)nc13)OCCO2	5µM*	-86%	-1%	3%[57.5 µM]	3.2µM*	4%
CCCN1C(=O)C(Cc2nc3ccccc3c(=O)n2-c2cccc(C)c2)c2ccccc21 (stereo unspecified)	18%	-10%[10.9 µM]	/	/	12%	/
CNC(=O)Cn1ncc2c(C)n(Cc3ccc(C)cc3)c(C)c2c1=O	0%	/	/	/	0%	/
O=C(Nc1nc2n(n1)C(c1ccccc1)C=C(c1ccccc1)N2)c1ccc(Cl)c([N+](=O)[O-])c1 (stereo unspecified)	-10%	-12%[10.9 µM]	/	/	?	/
COc1ccc(Nc2cc(C)nc3ccccc23)cc1	/	/	/	/	/	2%[20.6 µM]
